PostGolgi ctrl: growth inhibition of yeast control strain, primary screen, counter-screen for post-Golgi transport modulator project. efflux-deficient yeast background strain, growth absorbance A615, 16 h. inhibition, % at 10 µM. 98,000 compounds, 5% hits
sEH inh: soluble epoxide hydrolase inhibitors, primary screen, biochemical, human sEH. inhibition, % at 2 µM. Bifunctional epoxide hydrolase 2 (Homo sapiens), P34913. recombinant human sEH enzymatic activity assay. AID 707, 2007. 91,000 compounds, 0.34% hits; in the data active = inhibition above about 80%
sEH act: soluble epoxide hydrolase activators, primary screen, biochemical, human sEH | purified human sEH enzymatic activity, activator screen | 91,000 compounds, 0.04% hits | AID 717, 2007 | activation, % at 2 µM | Bifunctional epoxide hydrolase 2 (Homo sapiens), P34913; in the data active = activation above about 37%
PostGolgi yeast: phenotypic screen on post-Golgi transport, primary screen; post-Golgi transport phenotypic cell assay; inhibition, % at 10 µM; 98,000 compounds, 0.9% hits; AID 739, 2007;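 note: yeast cells grown in 1536-well plates; yeast grown about 18 h at 30C before absorbance read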
Cav3 T inh: Cav3.2 calcium influx blockers – cell-based, Fluo-4 calcium fluorescence, FDSS, MLSMR library, primary screen; B-score at 10 µM; Cav3.2-expressing cells; active compounds read low; 100,000 compounds, 4% hits;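 active = single-dose well whose peak fluorescence ratio is a statistical outlier from its plate by either plate-standardised score or position-corrected B-score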
The depositor's hits bear a star. Rows were chosen to be rich in hits. Some 7.8% of all compounds tested hit in one or more screens of this group. Cut-off read from the data, not from the text of the source, unless noted: active = inhibition above about 30%; inactive = the rest.

For COc1ccc(NC(=O)CSc2ccc(C)cc2)cc1 the results were sEH inh 11, sEH act -11 and Cav3 T inh -1.3.
CC(C)C(=O)N1CCN(c2ccccc2NC(=O)Cc2ccc(Cl)cc2)CC1 was read as PostGolgi ctrl 16, sEH inh 11, sEH act -13, PostGolgi yeast 6 and Cav3 T inh -5*.
`CCOC(=O)C1=C(c2ccccc2)NC(SCC(=O)Nc2ccccc2C)=C(C#N)C1c1ccco1` (stereo not given) gave PostGolgi ctrl 2, sEH inh 2, sEH act 0, PostGolgi yeast -5 and Cav3 T inh -7.4*.
Screening CC(C)COc1ccc(CNC(=S)NCc2ccccc2)cc1 returned PostGolgi ctrl 10, sEH inh 8, sEH act -6, PostGolgi yeast -4 and Cav3 T inh -5.6*.
`NC(=O)CC[C@@H]1NC(=O)C(Cc2ccc(O)cc2)NC(=O)c2cc([N+](=O)[O-])cc(F)c2NCCC[C@@H](C(N)=O)NC1=O` (stereo not given in full) gave Cav3 T inh -0.11.
`CCOc1ccc(OCC)c(NC(=O)CN(c2ccc(C)cc2)S(=O)(=O)c2c(C)noc2C)c1` gave PostGolgi ctrl 5, sEH inh 0, sEH act 0, PostGolgi yeast -1 and Cav3 T inh -3.4.
O=C(O)c1ccc(CSc2nnc(SCc3ccccc3)s2)cc1 was read as PostGolgi ctrl 3, sEH inh 9, sEH act -9, PostGolgi yeast 2 and Cav3 T inh -6.6*.
For C[N+](C)(C)CCOP(=O)(O)OP(=O)([O-])OC[C@H]1O[C@@H](n2ccc(N)nc2=O)[C@H](O)[C@@H]1O the results were Cav3 T inh 0.66.
COc1ccc(C2NC(=O)C(C)S2)cc1 (stereo not given) was read as PostGolgi ctrl 6, sEH inh 0, sEH act -2, PostGolgi yeast 6 and Cav3 T inh 0.24.
`CCOC(=O)c1c(C)n(CCNC(C)=O)c2ccc(O)cc12` gave PostGolgi ctrl -5, sEH inh -12, sEH act 10, PostGolgi yeast 4 and Cav3 T inh 0.78.
`CCc1sc(C(=O)Nc2cc(Cl)ccc2N2CCCCC2)cc1C` gave PostGolgi ctrl 41*, sEH inh -6, sEH act 7, PostGolgi yeast 64* and Cav3 T inh -1.3.
For O=C(C1CCCN(c2nnc(-n3cccc3)s2)C1)N1CCN(c2ccccc2)CC1 (stereo not given) the results were PostGolgi ctrl 41*, sEH inh 14, sEH act -14, PostGolgi yeast -1 and Cav3 T inh -2.2.
For CCCCn1nnc(NC(=O)c2ccc(-c3cccc(Cl)c3)o2)n1 the results were PostGolgi ctrl 7, sEH inh 40, sEH act -38, PostGolgi yeast -3 and Cav3 T inh -4.9*.
CSc1nn(CCc2ccncc2)c(=S)s1 was read as PostGolgi ctrl -4, sEH inh 3, sEH act -3, PostGolgi yeast -3 and Cav3 T inh -0.07.
Screening Cc1ccc(-n2nnnc2SCn2nnc3ccccc3c2=O)c(C)c1 returned PostGolgi ctrl 20, sEH inh -2, sEH act 4, PostGolgi yeast -2 and Cav3 T inh -4.2.
Screening N#CC1=C(N)Oc2c(oc(CO)cc2=O)C1c1ccsc1 (stereo not given) returned PostGolgi ctrl 3, sEH inh 18, sEH act -18, PostGolgi yeast -3 and Cav3 T inh -0.31.
For CC(C)Cn1nc(NC(=O)C(C)(C)C)c2cc3ccccc3nc21 the results were PostGolgi ctrl 5, PostGolgi yeast -4 and Cav3 T inh -1.2.
COc1cc(C(=O)Sc2ccc(C)cc2)cc(OC)c1OC was read as PostGolgi ctrl 45*, sEH inh 11, sEH act -9 and PostGolgi yeast 15.
CC1(C)Cc2c(C#N)c(N3CCN(C(=O)c4ccco4)CC3)nc(-c3ccco3)c2CS1 was read as PostGolgi ctrl 21, sEH inh -18, sEH act 18, PostGolgi yeast 6 and Cav3 T inh -0.076.
For COc1ccc(Oc2c(C=O)c3ccccc3n2C)cc1 the results were PostGolgi ctrl 6, sEH inh -8, sEH act 6, PostGolgi yeast -12 and Cav3 T inh -0.45.
COc1ccc(NS(=O)(=O)c2ccc(SC)cc2)cc1 was read as PostGolgi ctrl 50*, sEH inh -1, sEH act 3, PostGolgi yeast 7 and Cav3 T inh -2.3.
CC(C)(C)NC(=O)C12CCC(C)(c3nc4ccccc4nc31)C2(C)C (stereo not given) was read as PostGolgi ctrl 10, sEH inh -4, sEH act 5, PostGolgi yeast 8 and Cav3 T inh -1.5.

Assay outcomes deposited in PubChem by several laboratories.
